# Active and inactive are the calls of the source.
# Key:
# [1] = binders of probe aFSTL3 on microarray, primary screen, stem cell growth factor project, biochemical, small-molecule microarray, fluorescence 635/667 (AID 1064); conditions: higher = more signal;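 note: measures binding of the biotinylated anti-FSTL3 antibody to printed compounds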
# [2] = binders from COS7 lysate, DM2A8 probe, primary screen, torsin A project, cell lysate, small-molecule microarray, fluorescence 635/667 (AID 1065); conditions: higher = more signal, COS7 lysate expressing mutant human TOR1A
# [3] = binders of probe aFGF2 on microarray, primary screen, stem cell growth factor project, biochemical, small-molecule microarray, fluorescence 635/667 (AID 1067); conditions: higher = more signal;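 note: measures binding of biotinylated aFGF2 protein to printed compounds on slides; z-score merges feature fluorescence and signal-to-noise across triplicate slides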
# [4] = binders of probe aFGF10 on microarray, primary screen, stem cell growth factor project, biochemical, small-molecule microarray, fluorescence 635/667 (AID 1071); conditions: higher = more signal;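 note: score merges 667 nm spot intensity and signal to noise from triplicate slides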
# [5] = target: Neurogenic locus notch homolog protein 2 (Homo sapiens) (UniProt Q04721); test: Notch2 binders on small-molecule microarrays, primary screen, biochemical, small-molecule microarray, 635 nm fluorescence, stem cell growth factors (AID 1073); conditions: Notch2 binding, higher = more signal
# [6] = target: Pro-neuregulin-1, membrane-bound isoform (Homo sapiens) (UniProt Q02297); test: NRG1 binders on small-molecule microarrays, primary screen, psychiatric disease protein project, biochemical, small-molecule microarray, fluorescence 635/667 (AID 1075); conditions: NRG1 binding, 635 nm fluorescence, higher = more signal;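 note: score combines 667 nm spot fluorescence with signal to noise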
# [7] = system: Neuregulin-1 EGF-like domain; test: binders of neuregulin-1 EGF-like domain, primary screen, biochemical, small-molecule microarray, 635 nm fluorescence (AID 1081); conditions: small-molecule microarray binding, higher = more signal;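 note: binding of the protein to compounds printed on small-molecule microarray slides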
# [8] = FRG1 promoter luciferase signal modulators, primary screen, FRG1 inhibition for FSHD, cell-based, C2C12 myotubes, firefly/Renilla luciferase, luminescence (AID 1084); conditions: higher = more signal, called active from +8 up or from −8 down
# [9] = binders of probe aFST on microarray, primary screen, stem cell growth factor project, biochemical, small-molecule microarray, fluorescence 635/667 (AID 1086); conditions: higher = more signal;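 note: score merges 667 nm fluorescence with signal-to-noise of each printed compound spot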
# [10] = binders of probe aHhip on microarray, primary screen, stem cell growth factor project, biochemical, small-molecule microarray, fluorescence 635/667 (AID 1087); conditions: higher = more signal;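 note: score merges spot fluorescence at 667nm with spot signal to noise ratio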
# [11] = system: PRMT1 (protein arginine N-methyltransferase 1); test: PRMT1 binders on small-molecule microarrays, primary screen, biochemical, small-molecule microarray, 635 nm fluorescence (AID 1088); conditions: small-molecule microarray binding, higher = more signal;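 note: binding of Prmt1 protein to compounds spotted on small-molecule microarray slides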
# [12] = yeast growth modulation, basal conditions, primary screen, YJM789 clinical isolate, OD600, 24 h (AID 1089);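 note: growth of clinical yeast isolate S. cerevisiae YJM 789 seeded 1000 cells per well; test concentration not given here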; conditions: S. cerevisiae YJM789 growth, higher = more signal, called active from +8 up or from −8 down
# [13] = fission yeast growth modulation, primary screen, strain 972, OD600, 24 h, no modulator (AID 1090);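 note: basal condition with compound alone and no growth modifier present; test concentration not given here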; conditions: S. pombe 972 growth, higher = more signal, called active from +8 up or from −8 down
# [14] = S. cerevisiae growth modulation with rapamycin, primary screen, strain BY4716, OD600, 96 h (AID 1091); conditions: higher = more signal, called active from +8 up or from −8 down; note: test concentration not given here
# [15] = target: Torsin-1A-interacting protein 2 (Homo sapiens) (UniProt Q8NFQ8); test: LULL1 binders on small-molecule microarray, primary screen, cell lysate, human LULL1 lysate, 635/667 nm fluorescence (AID 1092); conditions: hLULL1 lysate binding, 635 nm fluorescence, higher = more signal;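 note: probe is lysate of COS7 cells overexpressing human LULL1; score merges per-feature 667 nm fluorescence with signal-to-noise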
# [16] = E. coli growth modulation, two-sided OD650, primary screen, E. coli filamentation project, strain DRC41, 24 h (AID 1093); conditions: OD650, 24 h, higher = more signal, called active from +8 up or from −8 down;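 note: MC1000 strain lacking acrAB efflux and sulA so SOS filamentation is blocked; test concentration not given here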
# [17] = small-molecule microarray binders of probe aLefty2, primary screen, biochemical, biotinylated probe, 635/667 nm fluorescence (AID 1094); conditions: higher = more signal;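 note: score merges spot fluorescence near 667 nm with spot signal-to-noise ratio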
# [18] = system: Noggin (protein binding on small-molecule microarray); test: Noggin binders on small-molecule microarray, primary screen, biochemical, 635/667 nm fluorescence (AID 1095); conditions: 635 nm fluorescence, higher = more signal;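 note: score merges 667 nm feature fluorescence with signal to noise over triplicate slides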
# [19] = target: Neurogenic locus notch homolog protein 3 (Homo sapiens) (UniProt Q9UM47); test: NOTCH3 binders on small-molecule microarray, primary screen, biochemical, 635/667 nm fluorescence (AID 1096); conditions: NOTCH3 binding, 635 nm fluorescence, higher = more signal
# [20] = small-molecule microarray binders of probe aEGFR, primary screen, biochemical, biotinylated probe, 635/667 nm fluorescence (AID 1097); conditions: higher = more signal;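 note: probe is a biotinylated anti-EGFR antibody binding compounds printed on slides; score combines fluorescence near 667 nm and signal to noise of each spot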
# Sequence of Torsin-1A-interacting protein 2 (Homo sapiens) (Q8NFQ8 whole entry, looked up): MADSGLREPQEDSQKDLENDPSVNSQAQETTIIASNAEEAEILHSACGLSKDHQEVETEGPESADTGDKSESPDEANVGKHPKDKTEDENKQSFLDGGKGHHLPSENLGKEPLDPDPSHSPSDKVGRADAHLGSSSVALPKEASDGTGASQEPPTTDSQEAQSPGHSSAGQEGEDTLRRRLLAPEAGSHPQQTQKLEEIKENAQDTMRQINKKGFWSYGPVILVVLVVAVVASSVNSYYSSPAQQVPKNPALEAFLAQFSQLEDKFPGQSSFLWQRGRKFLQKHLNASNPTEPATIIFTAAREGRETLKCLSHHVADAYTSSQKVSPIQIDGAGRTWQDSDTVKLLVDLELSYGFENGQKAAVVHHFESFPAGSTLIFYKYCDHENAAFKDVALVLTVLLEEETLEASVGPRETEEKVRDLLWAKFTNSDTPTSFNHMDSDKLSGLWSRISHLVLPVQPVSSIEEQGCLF
# Sequence of Neurogenic locus notch homolog protein 2 (Homo sapiens) (Q04721 whole entry, looked up, canonical isoform): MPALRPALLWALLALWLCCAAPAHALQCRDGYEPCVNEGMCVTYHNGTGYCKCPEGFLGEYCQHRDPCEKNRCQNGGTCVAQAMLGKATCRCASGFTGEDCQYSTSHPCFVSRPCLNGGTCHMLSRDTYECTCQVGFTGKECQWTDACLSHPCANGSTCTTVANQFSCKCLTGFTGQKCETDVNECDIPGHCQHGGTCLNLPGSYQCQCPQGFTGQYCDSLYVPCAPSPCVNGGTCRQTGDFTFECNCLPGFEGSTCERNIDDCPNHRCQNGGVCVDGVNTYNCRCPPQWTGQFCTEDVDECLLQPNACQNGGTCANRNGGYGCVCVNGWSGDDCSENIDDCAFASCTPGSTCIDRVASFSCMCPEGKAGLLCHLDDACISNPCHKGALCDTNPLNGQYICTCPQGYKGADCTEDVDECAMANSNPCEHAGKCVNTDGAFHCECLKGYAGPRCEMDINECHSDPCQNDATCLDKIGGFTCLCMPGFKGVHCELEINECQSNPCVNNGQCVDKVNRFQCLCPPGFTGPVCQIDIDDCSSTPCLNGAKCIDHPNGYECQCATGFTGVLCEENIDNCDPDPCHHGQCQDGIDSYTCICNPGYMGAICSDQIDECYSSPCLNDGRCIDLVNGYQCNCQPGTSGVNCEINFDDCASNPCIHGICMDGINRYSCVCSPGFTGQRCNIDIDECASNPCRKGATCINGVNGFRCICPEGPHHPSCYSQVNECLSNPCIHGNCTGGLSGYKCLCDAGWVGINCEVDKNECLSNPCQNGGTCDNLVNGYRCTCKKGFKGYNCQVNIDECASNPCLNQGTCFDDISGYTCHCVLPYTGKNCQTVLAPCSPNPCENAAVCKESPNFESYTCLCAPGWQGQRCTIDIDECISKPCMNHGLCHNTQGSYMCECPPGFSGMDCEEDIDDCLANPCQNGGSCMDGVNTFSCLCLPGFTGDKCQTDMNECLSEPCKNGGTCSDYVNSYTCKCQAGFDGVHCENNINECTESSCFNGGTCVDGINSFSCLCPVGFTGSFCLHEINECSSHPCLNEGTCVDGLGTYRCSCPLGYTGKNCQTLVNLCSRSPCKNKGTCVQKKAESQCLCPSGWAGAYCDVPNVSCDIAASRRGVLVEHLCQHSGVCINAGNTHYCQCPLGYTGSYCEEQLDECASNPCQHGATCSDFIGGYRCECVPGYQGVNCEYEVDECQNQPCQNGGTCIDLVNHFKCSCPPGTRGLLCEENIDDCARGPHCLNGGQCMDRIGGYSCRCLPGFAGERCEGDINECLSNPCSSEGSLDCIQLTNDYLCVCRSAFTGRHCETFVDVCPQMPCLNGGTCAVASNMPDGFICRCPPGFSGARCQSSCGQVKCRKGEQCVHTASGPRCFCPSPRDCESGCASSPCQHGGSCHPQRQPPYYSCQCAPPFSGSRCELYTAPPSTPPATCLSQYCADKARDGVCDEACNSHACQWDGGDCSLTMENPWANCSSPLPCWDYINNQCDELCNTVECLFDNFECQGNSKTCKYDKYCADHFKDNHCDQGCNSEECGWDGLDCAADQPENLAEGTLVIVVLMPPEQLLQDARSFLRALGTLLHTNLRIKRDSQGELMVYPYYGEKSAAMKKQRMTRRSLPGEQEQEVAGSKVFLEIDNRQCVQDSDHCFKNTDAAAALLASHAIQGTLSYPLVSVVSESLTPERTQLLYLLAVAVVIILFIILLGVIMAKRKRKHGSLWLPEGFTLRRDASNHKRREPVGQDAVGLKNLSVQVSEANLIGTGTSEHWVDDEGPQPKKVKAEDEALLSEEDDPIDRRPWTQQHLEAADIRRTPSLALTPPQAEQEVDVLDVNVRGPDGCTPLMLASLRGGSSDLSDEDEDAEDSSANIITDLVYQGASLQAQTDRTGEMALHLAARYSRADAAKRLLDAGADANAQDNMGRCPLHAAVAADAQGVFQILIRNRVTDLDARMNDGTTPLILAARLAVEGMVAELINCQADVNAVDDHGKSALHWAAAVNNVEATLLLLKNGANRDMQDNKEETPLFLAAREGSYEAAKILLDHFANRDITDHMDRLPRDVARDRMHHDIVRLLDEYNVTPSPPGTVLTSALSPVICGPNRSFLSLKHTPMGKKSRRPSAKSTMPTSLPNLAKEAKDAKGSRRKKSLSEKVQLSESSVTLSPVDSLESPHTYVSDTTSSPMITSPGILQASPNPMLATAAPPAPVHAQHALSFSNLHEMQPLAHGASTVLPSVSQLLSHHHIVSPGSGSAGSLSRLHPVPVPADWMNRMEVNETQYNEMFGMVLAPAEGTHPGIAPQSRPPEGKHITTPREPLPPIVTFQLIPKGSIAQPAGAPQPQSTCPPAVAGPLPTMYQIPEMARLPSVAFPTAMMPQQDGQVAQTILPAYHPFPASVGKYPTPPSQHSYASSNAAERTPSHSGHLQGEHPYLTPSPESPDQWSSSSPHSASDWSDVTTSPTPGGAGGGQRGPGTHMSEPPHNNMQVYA
# Sequence of Pro-neuregulin-1, membrane-bound isoform (Homo sapiens) (Q02297 whole entry, looked up, the tested form may be a part, canonical isoform): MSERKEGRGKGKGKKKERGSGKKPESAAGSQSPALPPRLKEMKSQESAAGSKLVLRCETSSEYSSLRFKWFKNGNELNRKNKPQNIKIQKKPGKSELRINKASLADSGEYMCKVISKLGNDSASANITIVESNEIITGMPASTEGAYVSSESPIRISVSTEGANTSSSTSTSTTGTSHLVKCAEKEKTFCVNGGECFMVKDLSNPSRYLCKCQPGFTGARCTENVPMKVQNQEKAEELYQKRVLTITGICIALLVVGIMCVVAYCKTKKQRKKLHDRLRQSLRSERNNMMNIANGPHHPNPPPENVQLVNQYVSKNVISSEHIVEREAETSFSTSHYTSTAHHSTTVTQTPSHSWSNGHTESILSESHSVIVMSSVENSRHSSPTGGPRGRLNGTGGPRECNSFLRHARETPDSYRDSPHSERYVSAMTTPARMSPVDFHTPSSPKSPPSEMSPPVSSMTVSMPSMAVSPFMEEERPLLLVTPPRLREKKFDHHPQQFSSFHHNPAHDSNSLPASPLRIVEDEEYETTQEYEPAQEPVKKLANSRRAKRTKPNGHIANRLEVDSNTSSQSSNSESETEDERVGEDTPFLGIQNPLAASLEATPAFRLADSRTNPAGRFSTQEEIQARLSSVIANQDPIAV
Structure (SMILES),composite z-score [1],composite z-score [2],composite z-score [3],composite z-score [4],composite z-score [5],composite z-score [6],composite z-score [7],z-score [8],composite z-score [9],composite z-score [10],composite z-score [11],z-score [12],z-score [13],z-score [14],composite z-score [15],z-score [16],composite z-score [17],composite z-score [18],composite z-score [19],composite z-score [20]
C[C@@H]1CC[C@H]2C(=O)OC(Cc3ccccc3)CN2[C@H]1c1ccc(Br)cc1 (stereo not given in full),-0.438,-0.441,-0.156,0.578,-0.125,0.485,1.01,-0.156 (inactive),-0.103,0.0373,1.28,0.127 (inactive),-6.77 (inactive),-0.624 (inactive),1.18,0.823 (inactive),-0.0923,0.151,0.0343,-0.133
CC(C)=CCCC(C)=CCON=C1C[C@@H](O)[C@@H](O)[C@@H]2[C@@H]3C(=O)N(Cc4ccc5c(c4)OCO5)C(=O)[C@@H]3CC[C@H]12,-0.386,-0.203,-0.0687,0.584,1.18,0.78,0.615,0.34 (inactive),0.416,-0.272,1.44,0.329 (inactive),0.197 (inactive),-0.251 (inactive),1.93,0.103 (inactive),-0.166,0.564,0.907,-0.0271
CCN1C(=O)[C@H]2[C@H]3[C@H](O)[C@H](O)CC(=NOC[C@@H](O)[C@H]4O[C@@H]5OC(C)(C)O[C@@H]5[C@H]4O)[C@@H]3CC[C@H]2C1=O,-0.635,-0.112,-0.173,0.242,0.352,0.12,-0.0114,-0.116 (inactive),0.156,-0.291,-0.556,0.141 (inactive),0.234 (inactive),0.33 (inactive),-0.0973,0.454 (inactive),-0.159,0.0713,-0.124,-0.0685
COc1ccc(OC[C@H]2CN3[C@@H](CC[C@@H](C)[C@@H]3c3ccc(Br)cc3)C(=O)O2)cc1,-0.358,0.722,-0.181,0.243,-0.142,0.165,-0.228,-0.539 (inactive),-0.115,-0.109,0.591,-0.313 (inactive),-0.237 (inactive),0.179 (inactive),0.184,-0.915 (inactive),-0.198,0.318,-0.175,-0.0082
C#CCCCON=C1[C@H]2CCn3c(=O)n(Cc4cc5c(cc4Cl)OCO5)c(=O)n3[C@H]2[C@H](O)[C@@H]2O[C@H]12,-0.652,0.203,-0.108,0.365,0.63,0.113,0.107,-0.12 (inactive),0.241,-0.0645,0.0698,0.842 (inactive),1.28 (inactive),1.63 (inactive),0.0322,0.314 (inactive),0.147,0.508,0.836,-0.191
O=C1C2=CC[C@H]3C(=O)N(C[C@@H]4CCCO4)C(=O)[C@H]3[C@H]2[C@H](O)[C@@H]2O[C@H]12,-0.275,0.191,-0.0878,0.111,-0.0143,-0.209,0.75,-1.42 (inactive),-0.258,-0.145,0.514,0.0382 (inactive),-0.722 (inactive),0.109 (inactive),-0.553,-0.0137 (inactive),-0.126,-0.0904,-0.264,-0.0565
CCOC(=O)[C@H](CC(C)C)NC(=O)CCC1CC(OC(=O)NCCc2ccc(F)cc2)CC2(CCCC(COC(=O)NCc3cccc4ccccc34)O2)O1 (stereo not given in full),-0.249,0.685,-0.195,0.162,0.401,0.0303,0.76,1.95 (inactive),0.748,-0.134,0.733,-0.175 (inactive),-0.421 (inactive),0.238 (inactive),2.16,0.415 (inactive),-0.181,0.261,-0.773,-0.0995
COC(=O)[C@H](C)NC(=O)CCC1CC(OC(=O)NCc2cccc3ccccc23)CC2(CCCC(COC(=O)NCCOc3ccccc3)O2)O1 (stereo not given in full),-0.359,0.222,-0.0707,0.15,0.708,1.27,1.01,0.191 (inactive),0.173,-0.169,1.53,-0.534 (inactive),-0.231 (inactive),-0.576 (inactive),2.21,0.544 (inactive),-0.208,0.11,0.377,-0.145
CC(C)CON=C1C[C@@H](O)[C@@H](O)[C@@H]2[C@@H]3C(=O)N([C@@H](C)c4ccccc4)C(=O)[C@@H]3CC[C@@H]12,0.083,0.114,-0.145,0.107,0.309,-0.104,-0.546,0.431 (inactive),0.624,0.0373,-0.413,0.281 (inactive),0.603 (inactive),-0.188 (inactive),0.246,0.3 (inactive),0.224,0.347,0.114,-0.0286
COc1ccc(O[C@H]2C=C[C@@H](c3ccccc3)O[C@@H]2CON=C2c3cc(OC)ccc3O[C@H](c3cccc(OC)c3)[C@H]2O)cc1,-0.661,0.354,-0.201,-0.054,1.38,-0.139,0.463,1.82 (inactive),0.34,-0.226,0.554,-0.0549 (inactive),0.281 (inactive),-0.0588 (inactive),0.585,0.0551 (inactive),-0.231,1.4,0.927,-0.171

# Source: PubChem BioAssay
